Test results taken from PubChem BioAssay AID1159577 (Broad Institute, 2015).
Out of some 1,300 compounds screened, about 240 (18%) were called active. About 8% were inconclusive and are not listed. No rule for the calls is given here. These entries were drawn from the full list. Measured potencies and affinities stand elsewhere.

Experiment: HepG2 cell cytotoxicity, dose response, cytotoxicity control, cherry-picked samples (AID 1159577);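 also: 0% = neutral control wells and -100% = positive control wells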
Settings: HepG2 cytotoxicity counterscreen, plate reader; series mostly up to 19.5 µM; activity change, negative = cytotoxicity: at the top concentration

Compound | activity change, negative = cytotoxicity
CO[C@@H]1CN(C)C(=O)c2cc(NC(=O)C3CC3)ccc2OC[C@H](C)N(CC2CCCC2)C[C@H]1C | -23.7% (inactive)
CCc1sc(N2[C@@H](C#N)[C@@H](c3ccccc3-c3ccccc3)[C@@H]2CO)nc1C | -7.69% [at 21 µM] (inactive)
CC(C)CNC[C@@H]1[C@@H](c2ccccc2)[C@@H](CO)N1Cc1ccc(F)cc1 | -9.73% (inactive)
CN1c2ccc(C#Cc3cccnc3)cc2[C@@H]2[C@@H](CCN2C(=O)C2CCC2)[C@@H]1CO | 23.2% (inactive)
CNC[C@@H]1Oc2cc(C#Cc3cccnc3)ccc2S(=O)(=O)N([C@H](C)CO)C[C@H]1C | 6.27% (inactive)
COc1cc(CN2CC3(CCN(C(=O)c4cccnc4)CC3)c3c([nH]c4cc(OC)ccc34)[C@@H]2CO)cc(OC)c1 | -13.4% (inactive)
COc1ccccc1S(=O)(=O)N(C)C[C@@H]1OCc2ccccc2-c2c(n(C)c3ccccc23)C(=O)N([C@@H](C)CO)C[C@@H]1C | -6.89% (inactive)
C[C@H](CO)N1C[C@H](C)[C@@H](CN(C)Cc2ccc(Oc3ccccc3)cc2)OCc2ccccc2-c2c(n(C)c3ccccc23)C1=O | 11.4% (inactive)
C[C@H](CO)N1C[C@H](C)[C@@H](CN(C)Cc2cccc(C(=O)Nc3ccccc3N)c2)OCc2ccccc2-c2c(n(C)c3ccccc23)C1=O | 2.47% (inactive)
C[C@H]1CN([C@@H](C)CO)C(=O)c2c(c3ccccc3n2C)-c2ccccc2CO[C@@H]1CN(C)Cc1cccc(O)c1 | -19.8% [at 21 µM] (inactive)
COc1cccc(CN(C)C[C@H]2OCc3ccccc3-c3c(n(C)c4ccccc34)C(=O)N([C@H](C)CO)C[C@@H]2C)c1 | -23.4% [at 21 µM] (inactive)
C[C@H](CO)N1C[C@H](C)[C@@H](CN(C)S(=O)(=O)c2cccc(F)c2)OCc2ccccc2-c2c(n(C)c3ccccc23)C1=O | 2.61% (inactive)
C[C@@H]1CN([C@H](C)CO)C(=O)c2c(c3ccccc3n2C)-c2ccccc2CO[C@@H]1CN(C)Cc1cccc(F)c1 | -19.9% (inactive)
COc1ccccc1S(=O)(=O)N(C)C[C@H]1OCc2ccccc2-c2c(n(C)c3ccccc23)C(=O)N([C@@H](C)CO)C[C@@H]1C | 11.2% (inactive)
C[C@H]1CN([C@@H](C)CO)C(=O)c2c(c3ccccc3n2C)-c2ccccc2CO[C@H]1CN(C)C(=O)Nc1ccc(-c2ccccc2)cc1 | 29.3% (inactive)
C[C@H](CO)N1C[C@H](C)[C@H](CN(C)S(=O)(=O)c2ccc(Cl)cc2)OCc2ccccc2-c2c(n(C)c3ccccc23)C1=O | -12.9% [at 21 µM] (inactive)
Cc1ccc(S(=O)(=O)N(C)C[C@H]2OCc3ccccc3-c3c(n(C)c4ccccc34)C(=O)N([C@H](C)CO)C[C@@H]2C)cc1 | 10.1% (inactive)
O=C(C[C@H]1C[C@H]2c3cc(NC(=O)Cc4ccncc4)ccc3O[C@H]2[C@H](CO)O1)NCc1ccccc1 | -6.36% (inactive)
COc1cccc(NC(=O)N(C)C[C@@H]2Oc3cc(C#Cc4ccccc4)ccc3S(=O)(=O)N([C@H](C)CO)C[C@@H]2C)c1 | 0.444% (inactive)
COc1ccc(S(=O)(=O)N(C)C[C@H]2Oc3ncc(-c4ccncc4)cc3C(=O)N([C@H](C)CO)C[C@@H]2C)cc1 | 2.98% [at 21 µM] (inactive)
COc1ccc(C#Cc2ccc3c(c2)O[C@@H](CN(C)C(=O)Nc2cccc(OC)c2)[C@H](C)CN([C@H](C)CO)S3(=O)=O)cc1 | -20% (inactive)
C[C@@H]1CN([C@@H](C)CO)C(=O)c2cccc(NC(=O)c3cnccn3)c2O[C@@H]1CN(C)Cc1ccc(-c2ccccc2)cc1 | -9.22% (inactive)

Compound | activity change, negative = cytotoxicity
COc1ccc(NC(=O)N2CCC3(CC2)CN(C(=O)C2CCC2)[C@@H](CO)c2c3c3ccc(OC)cc3n2C)cc1 | 11.9% (inactive)
C[C@@H]1CN([C@@H](C)CO)C(=O)c2c(c3ccccc3n2C)-c2ccccc2CO[C@@H]1CN(C)C(=O)[C@H](C)c1ccccc1 | -14.1% (inactive)
C[C@H](CO)N1C[C@H](C)[C@@H](CN(C)C(=O)[C@H](C)c2ccccc2)OCc2ccccc2-c2c(n(C)c3ccccc23)C1=O | 3.44% (inactive)
CO[C@@H]1CN(C)C(=O)c2ccc(NC(=O)NC(C)C)cc2OC[C@@H](C)N(Cc2ccccc2)C[C@H]1C | 14.9% (inactive)
COc1cccc(NC(=O)N2[C@H](CO)[C@H](c3ccccc3)[C@H]2CNCC(C)C)c1 | -12.9% (inactive)
COc1ccc(-c2ccccc2[C@H]2[C@@H](C#N)N(C(=O)NC3CCCC3)[C@H]2CO)cc1 | -5.87% (inactive)
C[C@@H]1CN([C@@H](C)CO)C(=O)c2cc(NC(=O)C3CC3)ccc2O[C@H]1CN(C)CC1CCCCC1 | -8.49% (inactive)
COc1ccc(NC(=O)Nc2ccc3c(c2)CC(=O)N([C@H](C)CO)C[C@H](C)[C@@H](CN(C)CC2CCCCC2)O3)cc1 | -30.7% (inactive)
C[C@@H]1CN([C@@H](C)CO)C(=O)c2cc(NC(=O)Nc3ccc(C(F)(F)F)cc3)ccc2O[C@H]1CN(C)C(=O)Nc1cccc2ccccc12 | -13.1% [at 21 µM] (inactive)
C[C@H](CO)N1C[C@H](C)[C@H](CN(C)CC2CC2)Oc2ccc(NC(=O)Nc3cccc4ccccc34)cc2CC1=O | -5.7% (inactive)
C[C@@H]1CN([C@@H](C)CO)C(=O)Cc2cc(NC(=O)Nc3ccc4c(c3)OCO4)ccc2O[C@@H]1CN(C)CC1CC1 | -3.92% (inactive)
C[C@H](CO)N1C[C@H](C)[C@H](CN(C)CC2CC2)Oc2ccc(NS(=O)(=O)c3ccc(Cl)cc3)cc2CC1=O | 0.335% (inactive)
COc1ccc(C#Cc2ccc3c(c2)O[C@@H](CN(C)S(=O)(=O)c2ccccc2F)[C@@H](C)CN([C@H](C)CO)S3(=O)=O)cc1 | -9.31% (inactive)
OC[C@@H]1[C@@H](c2ccccc2)C2(CN(CC3CC3)C2)N1Cc1ccc(F)cc1 | 2.98% (inactive)
COCC(=O)Nc1ccc2c(c1)C(=O)N(C)C[C@H](OC)[C@H](C)CN(Cc1cc(F)ccc1F)[C@H](C)CO2 | 10.4% (inactive)
COc1ccc(CN(C)C[C@@H]2Oc3c(NC(=O)c4ccc(-c5nccs5)cc4)cccc3C(=O)N([C@@H](C)CO)C[C@H]2C)cc1 | -15% (inactive)
COc1ccc(S(=O)(=O)N(C)C[C@@H]2Oc3c(NC(=O)Nc4cccc5ccccc45)cccc3C(=O)N([C@H](C)CO)C[C@@H]2C)cc1 | 23.4% (inactive)
COc1ccc(S(=O)(=O)N(C)C[C@H]2Oc3c(NC(=O)Nc4cccc5ccccc45)cccc3C(=O)N([C@@H](C)CO)C[C@H]2C)cc1 | 6.17% (inactive)
COc1ccc(S(=O)(=O)Nc2cccc3c2O[C@H](CN(C)Cc2ccc(-c4ccccc4)cc2)[C@@H](C)CN([C@H](C)CO)C3=O)cc1 | -14.6% [at 21 µM] (inactive)
C[C@H](CO)N1C[C@H](C)[C@@H](CN(C)Cc2ccc(-c3ccccc3)cc2)Oc2c(NC(=O)c3ccc(-c4nccs4)cc3)cccc2C1=O | -7.21% (inactive)
COc1ccc(NC(=O)N(C)C[C@H]2Oc3c(NC(=O)Nc4ccccc4)cccc3C(=O)N([C@@H](C)CO)C[C@H]2C)cc1 | 3.11% (inactive)
